Most compounds without a hit are left out; they make up all but 2.4% or so of the library.
D2 antag = antagonists of human D2 dopamine receptor; P14416; inhibition, % at 10 µM; HEK293 TREx D2 cells, calcium flux, dopamine EC80; 340,000 compounds, 2% hits; AID 485344; in the data active means inhibition above about 30%; inactive means below that, where a call was filed; further: 0% is about no effect
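Read-out: kinetic calcium fluorescence (1 cycle/s) in inducible HEK293 T-REx D2 cells after an EC80 dopamine addition that followed 180 s compound preincubation. Loss of the dopamine response indicates antagonism.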
D2 ag-1 = activates the human D2 dopamine receptor | 340,000 compounds, 0.53% hits | HEK293 T-REx D2 cells, calcium flux agonist mode | activation, % at 2 µM | AID 485358;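 active means activation over 3 SD above normal in the single-dose calcium agonist read, cut at about 30% in these data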; further: 0% is about no effect
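Agonism scored from kinetic calcium signal (1 read/sec, 180 s) following compound pin transfer, after a 10 s baseline. Cells: HEK293 Trex line expressing inducible D2 receptor coupled to calcium, dye-loaded after overnight culture at 30 C.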
D2 ag-2 = agonists of human D2 dopamine receptor (beta-arrestin). P14416. DiscoveRx PathHunter D2 beta-arrestin, luminescence, 90 min; 100% = 57 uM dopamine signal. activation, % (test concentration not listed). 360,000 compounds, 0.084% hits. AID 624465; in the data active means activation above about 40%
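DiscoveRx PathHunter D2 beta-arrestin cells (2,100/well) attached overnight, then compound-stimulated 90 min at 37 C in HBSS/10 mM HEPES/0.1% Tween-20 buffer; beta-galactosidase complementation read by luminescence after 1 h at ambient temperature. Dopamine 57 uM final (EC100) as control.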
D2 PAM-1 = D2 dopamine receptor (human) potentiation; 340,000 compounds, 0.34% hits; P14416; HEK293 T-REx D2, calcium flux, EC20 dopamine potentiation; AID 485347; potentiation, % at 10 µM;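 active means potentiation over 3 SD above the plate norm, cut at about 30% in these data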; further: 0% is about no effect
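Potentiation of an EC20 dopamine calcium response is measured in a force-coupled, tetracycline-inducible Hek293 Trex D2 line. Compound-only kinetic reads over 180 s flag agonists before dopamine addition.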
D2 PAM-2 = potentiates the human D2 dopamine receptor allosterically; potentiation, % (test concentration not listed); P14416; DiscoveRx D2 beta-arrestin cells, luminescence, 90 min; 100% = 57 uM dopamine signal; 360,000 compounds, 0.23% hits; AID 624464; in the data active means potentiation above about 50%
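PathHunter D2 cells, attached overnight at 37 deg C, received compound in DMSO plus dopamine at EC20 (50 nM final) for 90 min at 37 deg C. Beta-arrestin recruitment was read as luminescence after 1 h with detection reagent at ambient temperature.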
B2AR arrestin = recruits beta-arrestin to the human beta2-adrenergic receptor. 330,000 compounds, 0.02% hits. beta-arrestin recruitment to beta2AR, cell-based reporter. P07550. AID 492947. Potency, µM (highest dose often 46.1 µM), without a hit: at the top dose activation, hits mostly activators; active means well fitted activation curve with a large enough effect;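 further: potency means the concentration at half of the fitted maximal effect; 0% = DMSO controls and full agonism = EC100 isoproterenol or metaproterenol; nearly all actives have a fitted effect of over 65% in size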
Target sequence (P07550 whole entry, looked up): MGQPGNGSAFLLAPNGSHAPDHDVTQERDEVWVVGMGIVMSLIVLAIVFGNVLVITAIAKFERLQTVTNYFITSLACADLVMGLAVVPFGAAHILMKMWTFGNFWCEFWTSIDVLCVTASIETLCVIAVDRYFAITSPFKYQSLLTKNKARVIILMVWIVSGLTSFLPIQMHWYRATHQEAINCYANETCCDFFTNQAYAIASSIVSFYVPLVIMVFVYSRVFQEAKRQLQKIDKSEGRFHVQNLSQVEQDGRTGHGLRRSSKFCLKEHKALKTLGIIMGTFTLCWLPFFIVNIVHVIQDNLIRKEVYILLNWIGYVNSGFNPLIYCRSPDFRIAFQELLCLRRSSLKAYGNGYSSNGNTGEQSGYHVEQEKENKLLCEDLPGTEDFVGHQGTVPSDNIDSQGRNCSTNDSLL
The depositor's hits bear a star; x = no result given; ! = not confirmed by another sample.

SMILES | D2 antag | D2 ag-1 | D2 ag-2 | D2 PAM-1 | D2 PAM-2 | B2AR arrestin
CC1CCN(C(=O)Cn2cnc3c2c(=O)n(C)c(=O)n3C)c2ccccc2S1 (stereo not drawn) | 45* | 1 | -6 | 1 | -4 | 0%
CC1CCCN(CCCNC(=O)c2ccc3c(c2)N(Cc2ccc(F)cc2)C(=O)c2ccccc2S3=O)C1 (stereo not drawn) | 74* | 2 | -9 | -19 | -39 | 0%
Cc1cccc(Cn2cc(SCC(=O)Nc3nccs3)c3ccccc32)c1 | -29 | 1 | 0 | 3 | -1 | 0%
Nc1c(-c2nc(-c3ccccc3)no2)nnn1CC(=O)Nc1ccccc1 | x | 0 | x | 17 | x | x
COc1cc(OC)cc(C(=O)NC(=S)Nc2nc(-c3cc4ccccc4o3)cs2)c1 | -2 | 0 | -2 | -9 | -25 | 0%
O=C(O)COc1ccc2occ(C(=O)c3ccccc3)c2c1 | 38* | -2 | -5 | 7 | -2 | 0%
c1ccc(-c2cnc(SCCN3CCOCC3)n2CC2CCCO2)cc1 (stereo not drawn) | 34* | 0 | 1 | -9 | -16 | 0%
Cc1c(CC(=O)N[C@@H](C)C(=O)O)c(=O)oc2cc3c(cc12)CCC(C)(C)O3 | 36* | 0 | -2 | -6 | -3 | 0%
Cc1cc([N+](=O)[O-])nn1CC(=O)NC(C)c1ccccc1 (stereo not drawn) | -21 | 1 | -1 | 1 | -9 | 0%
COc1ccc(NC(=O)CSc2nc(O)c(Cc3ccccc3)c(=O)[nH]2)cc1 | 53* | 0 | 0 | 13 | -15 | 0%
COc1cc(NC(C)=O)c2ncccc2c1NC(C)=O | 37* | 1 | -6 | 13 | -4 | 8%
Cc1ccc(NS(=O)(=O)c2ccc3c(c2)C(=O)c2ccccc2C3=O)c(C)c1 | 0 | 0 | 5 | 3 | 81* | -1%
CNC(=O)NC(=O)CSc1ncc(C(F)(F)F)cc1Cl | x | x | -2 | x | 2 | 0%
Cc1cccc(/C=C/c2onc(C)c2S(=O)(=O)N2CCC(C(=O)N3CCCCC3)CC2)c1 | -1 | 0 | 0 | -2 | -25 | 0%
C=CCn1c(-c2cc(OC)cc(OC)c2)n[nH]c1=S | -17 | 0 | 1 | 3 | -4 | 0%
COCCN(C(=O)CC(C)(C)C)c1nnc(-c2cccnc2)s1 | 0 | -2 | 0 | -2 | 3 | 0%
Cc1cccnc1NC(=O)CSc1ccc2c(c1)OCCO2 | 32* | 2 | -1 | -1 | -2 | 0%
CN1CCN(Cc2cc(=O)oc3ccc(Cl)cc23)CC1 | 45* | 1 | -4 | -6 | -15 | 0%
C=CCN1C(=O)/C(=C/C=C2/N(CC)c3ccc(S(=O)(=O)N(C)C)cc3N2CC)SC1=S | 16 | 52* | -3 | 1 | -16 | 0%
CC1=C(/C=C/C(C)=C/C=C/C(C)=C/C(=O)Nc2ccc(O)cc2)C(C)(C)CCC1 | 22 | 1 | 12 | 16 | 56*! | 0%
CCOc1cc(Br)c(CC(=O)NC2CCCCCC2)cc1OCC | 19 | 0 | 2 | -13 | 0 | 0%
CN(C)CCOCCOc1ccccc1-c1ccccc1 | -16 | 1 | 1 | 29 | -21 | 0%
O=C1C=C(Nc2ccc(Cl)cc2)CC(c2ccc(Cl)cc2)C1 (stereo not drawn) | 48* | -2 | -1 | 28 | -28 | 0%
COc1ccc(NC(=O)NNC(=O)C(C)Oc2ccc(C(C)C)cc2)c(OC)c1 (stereo not drawn) | -3 | 0 | 2 | -2 | -1 | 1%
C=CC[N+](C)(C)CCCNC(=O)/C=N/O | 62* | -1 | -2 | -1 | -8 | 0%
CCc1nnc(NC(=O)CN2CCN(c3nc(-c4ccccc4)cs3)CC2)s1 | 32* | 0 | 3 | -1 | 1 | -1%
CC(C)(C)NC(=O)CC1C[C@H](C(=O)N2CCCCC2)[C@@]2(C)c3[nH]c4ccccc4c3CCN2C1=O (stereo partly drawn) | x | x | 0 | x | x | 1%

Source: PubChem BioAssay (National Center for Advancing Translational Sciences (NCATS))
